Laboratory results reported in PubChem BioAssay (Tox21).
Inconclusive results are not listed. Activity calls are given as the source filed them. Unless noted, the call rests on the fitted dose curve.

What was measured:
[1] = Nuclear factor erythroid 2-related factor 2/antioxidant responsive element (Nrf2/ARE) small molecule agonists: qHTS cell viability counter screen in human keratinocytes (AID 1919968; active means well fitted curve in the direction sought with a large enough effect in the repeat runs; an effect the other way counts as inactive or inconclusive; further: nearly all actives have a fitted effect of over 55% in size)
How it was run: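 Cells of the KeratinoSens line were plated at 1,500 per well and left for 5 h before compound transfer from DMSO stocks. After a 23 h incubation (37 C, 5% CO2), CellTiter-Fluor was added. Signal was taken as fluorescence intensity 1 h later.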

[2] = Nuclear factor erythroid 2-related factor 2/antioxidant responsive element (Nrf2/ARE) small molecule agonists: luciferase reporter gene qHTS assay in human keratinocytes (AID 1919969); further: nearly all actives have a fitted effect of over 35% in size
[3] = G protein-coupled receptor (GPCR) small molecule agonists, calcium flux assay: HEK293 wild type cell line counter screen (AID 1920065)
How it was run: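 Tox21 10K compounds, 15 concentrations each in triplicate, pin-transferred in DMSO onto dye-loaded cells; kinetic read at 480/540 nm for 3 min, 1 s intervals.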

[4] = p53 small molecule agonists, cell-based qHTS assay with rat liver microsomes (AID 1963578)
How it was run: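 Rat liver microsome activation: microsomes 0.5 mg/mL, NADPH 0.5 mg/mL final; p53RE-bla cells, 16 h 37 C; LiveBLAzer readout, 2 h RT dark.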

[5] = p53 small molecule agonists, cell-based qHTS assay with human liver microsomes: qHTS cell viability counter screen (AID 1963579); further: nearly all actives have a fitted effect of over 45% in size
How it was run: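 Luminescent CellTiter-Glo read-out, 30 min at room temperature, gauged cytotoxicity in p53RE-bla cells exposed 16 h at 37 C to DMSO-dissolved compounds with metabolic activation by human liver microsomes and NADPH, each 0.5 mg/mL final.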

[6] = p53 small molecule agonists, cell-based qHTS assay with rat liver microsomes: qHTS cell viability counter screen (AID 1963580); further: nearly all actives have a fitted effect of over 45% in size
How it was run: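 Rat liver microsome (0.5 mg/mL final) and NADPH (0.5 mg/mL final) co-incubation with compounds for 16 h at 37 C on HCT-116 p53RE-bla cells; cytotoxicity taken from intracellular ATP luminescence.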

[7] = p53 small molecule agonists, cell-based qHTS assay: qHTS cell viability counter screen (AID 1963581); further: nearly all actives have a fitted effect of over 45% in size
How it was run: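 ATP content measured by luminescence in HCT-116 p53RE-bla cells treated 16 h at 37 C, same wells as the reporter screen.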

[8] = p53 small molecule agonists, cell-based qHTS assay (AID 1963582; active means well fitted activation curve with a large enough effect in the signal ratio in the repeat runs, not every such curve was filed as active; the % refers to the signal ratio)
How it was run: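 16 h compound exposure (37 C) of p53 response element–bla cells, preceded by 5 h recovery at 37 C/5% CO2; read-out via LiveBLAzer B/G FRET substrate, 2 h RT, fluorescence intensity.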

[9] = target: 5-hydroxytryptamine receptor 2A (Homo sapiens) (UniProt P28223); test: 5-hydroxytryptamine receptor 2A (HTR2A) small molecule antagonists, cell-based qHTS assay (AID 1963586); further: nearly all actives have a fitted effect of over 45% in size
How it was run: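 CHO cells stably expressing human HTR2A were plated for 18 h at 37 C, then loaded with calcium dye for 1 h. Compounds were preincubated 5 min at room temperature before DOI (4 nM solution) was added. Kinetic fluorescence was read for 3 min.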

[10] = target: 5-hydroxytryptamine receptor 2A (Homo sapiens) (UniProt P28223); test: 5-hydroxytryptamine receptor 2A (HTR2A) small molecule agonists, cell-based qHTS assay (AID 1963587); further: nearly all actives have a fitted effect of over 30% in size
How it was run: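 Kinetic calcium-flux fluorescence (2 min, 1 sec intervals) after compound addition in agonist mode. HTR2A-CHO cells were cultured 18 h, then dye-loaded 1 h at 37 C.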

[11] = target: Muscarinic acetylcholine receptor M1 (Homo sapiens) (UniProt P11229); test: Cholinergic receptor muscarinic 1 (CHRM1) small molecule antagonists, cell-based qHTS assay (AID 1963588); further: nearly all actives have a fitted effect of over 40% in size
How it was run: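 Compounds were tested at 15 concentrations in three independent runs. Dye-loaded CHRM1-CHO cells were exposed 5 min at room temperature before stimulation by acetylcholine added at 50nM. Intracellular calcium was read kinetically on FDSS for 3 min.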

[12] = target: Muscarinic acetylcholine receptor M1 (Homo sapiens) (UniProt P11229); test: Cholinergic receptor muscarinic 1 (CHRM1) small molecule agonists, cell-based qHTS assay (AID 1963589); further: nearly all actives have a fitted effect of over 35% in size
How it was run: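 Homogeneous fluorescence calcium flux, agonist mode. Human M1-expressing CHO cells; compound dosed at 15 concentrations, three independent runs; signal sampled every 1 sec.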

[13] = cAMP Responsive Elements (CRE) small molecule agonists, cell-based qHTS assay (AID 1963590)
How it was run: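 HEK 293T cells stably bearing CRE-bla were plated at 2,000 cells per well and rested 18 h. Compounds, positive controls or DMSO were added for 3 h at 37 C. LiveBLAzer B/G substrate was then loaded for 2 h at room temperature.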

[14] = target: Beta-2 adrenergic receptor (Homo sapiens) (UniProt P07550); test: Adrenergic beta2 receptor (ADRB2) small molecule antagonists, cell-based qHTS assay (AID 1963592); further: series mostly up to about 92 µM; nearly all actives have a fitted effect of over 50% in size
How it was run: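 Assay format: CHO-ADRB2 cells, 18-20hr seeding at 37C/5% CO2, then compound plus 1nM isoproterenol agonist mix for 0.5hr RT. Homogeneous time-resolved fluorescence cAMP detection after 1hr, expressed as 665/615 nm ratio.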

[15] = target: D(2) dopamine receptor (Homo sapiens) (UniProt P14416); test: Dopamine D2 receptor (DRD2) small molecule antagonists, cell-based qHTS assay (AID 1963595; active means well fitted inhibition curve with a large enough effect in the signal ratio in the repeat runs, with a control signal flat; the % refers to the signal ratio)
How it was run: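 Antagonist mode in DRD2-HEK293 cells: after compound addition with 0.1 mM Ro20-1724, cells received quinpirole (12 nM) and NKH477 (200 nM) for 30 min at room temperature; HTRF cAMP read after 1 h detection.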

[16] = p53 small molecule agonists, cell-based qHTS assay with human liver microsomes (AID 1963577);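 further: p53 response element beta-lactamase reporter cells with liver microsomes plus NADPH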
How it was run: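 p53RE-bla cells; 5 h settle, 37 C/5% CO2; cpd + HLM 0.5 mg/mL + NADPH 0.5 mg/mL (final); 16 h 37 C; LiveBLAzer 2 h RT dark; fluorescence readout.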

[17] = cAMP Responsive Elements (CRE) small molecule antagonists, cell-based qHTS assay (AID 1963591; active means well fitted inhibition curve with a large enough effect in the signal ratio in the repeat runs, not every such curve was filed as active; the % refers to the signal ratio)
How it was run: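 First, CRE-bla HEK293T cells settled 18 h at 37 C. Next, compound and 0.25 uM final NKH477 were applied for 3 h. Last, LiveBLAzer B/G substrate was loaded for 2 h at room temperature.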

[18] = target: D(2) dopamine receptor (Homo sapiens) (UniProt P14416); test: Dopamine D2 receptor (DRD2) small molecule agonists, cell-based qHTS assay (AID 1963594); further: nearly all actives have a fitted effect of over 35% in size
How it was run: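 cAMP accumulation in DRD2-HEK293 cells measured by HTRF after 1 h detection; compounds added 10 min before NKH477 (200nM […]) forskolin-analogue stimulation, 30 min at room temperature, with Ro20-1724 present at 0.1 mM final.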

[19] = target: KiSS-1 receptor (Homo sapiens) (UniProt Q969F8); test: Human kisspeptin (KISS1R) small molecule agonists, calcium flux assay in KISS1R-HEK293 cells (AID 1920064; active means well fitted curve in the direction sought with a large enough effect in the repeat runs; an effect the other way counts as inactive or inconclusive)
How it was run: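 Cell line: HEK293, stable human KISS1R. Dye loading 1 h at 37 C after 18 h culture. Read: kinetic fluorescence, 480/540 nm, 3 min at 1 s intervals.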

[20] = target: Beta-2 adrenergic receptor (Homo sapiens) (UniProt P07550); test: Adrenergic beta2 receptor (ADRB2) small molecule agonists, cell-based qHTS assay (AID 1963593);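 further: CHO cells stably overexpressing human ADRB2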
How it was run: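 CHO cells stably over-expressing ADRB2 were plated overnight at 37C, then dosed with compounds plus a stimulation mix containing 100uM IBMX and 25uM Ro-20-1724 for 0.5hr at room temperature. cAMP was measured by HTRF competition, 1hr.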
On the % scale 0 is the no-effect control and ±100 the full control effect.

Sequence of 5-hydroxytryptamine receptor 2A (Homo sapiens) (P28223 whole entry, looked up): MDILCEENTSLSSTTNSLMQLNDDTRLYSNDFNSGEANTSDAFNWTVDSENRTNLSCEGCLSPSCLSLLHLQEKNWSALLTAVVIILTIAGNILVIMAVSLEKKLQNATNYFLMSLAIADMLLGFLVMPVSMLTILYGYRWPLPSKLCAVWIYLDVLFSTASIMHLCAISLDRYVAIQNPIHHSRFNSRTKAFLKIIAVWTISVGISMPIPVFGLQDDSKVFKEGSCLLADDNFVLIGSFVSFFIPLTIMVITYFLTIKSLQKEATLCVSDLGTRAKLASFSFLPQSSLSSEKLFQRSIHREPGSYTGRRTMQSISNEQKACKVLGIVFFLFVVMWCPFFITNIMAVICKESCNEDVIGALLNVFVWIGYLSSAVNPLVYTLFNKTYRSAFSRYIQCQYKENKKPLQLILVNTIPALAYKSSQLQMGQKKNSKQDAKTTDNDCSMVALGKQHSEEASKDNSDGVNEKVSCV
Sequence of Beta-2 adrenergic receptor (Homo sapiens) (P07550 whole entry, looked up): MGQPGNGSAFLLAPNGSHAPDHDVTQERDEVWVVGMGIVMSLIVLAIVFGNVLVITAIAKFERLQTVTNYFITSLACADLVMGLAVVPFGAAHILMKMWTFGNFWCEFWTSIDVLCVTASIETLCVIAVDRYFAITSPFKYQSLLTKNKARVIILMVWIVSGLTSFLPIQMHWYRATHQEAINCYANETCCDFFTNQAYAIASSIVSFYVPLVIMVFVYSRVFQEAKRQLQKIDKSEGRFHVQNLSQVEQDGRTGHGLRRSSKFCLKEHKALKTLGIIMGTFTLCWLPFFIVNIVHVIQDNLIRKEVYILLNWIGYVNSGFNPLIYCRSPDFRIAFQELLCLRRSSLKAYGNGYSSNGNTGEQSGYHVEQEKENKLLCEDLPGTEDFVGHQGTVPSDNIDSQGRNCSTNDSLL
Sequence of Muscarinic acetylcholine receptor M1 (Homo sapiens) (P11229 whole entry, looked up): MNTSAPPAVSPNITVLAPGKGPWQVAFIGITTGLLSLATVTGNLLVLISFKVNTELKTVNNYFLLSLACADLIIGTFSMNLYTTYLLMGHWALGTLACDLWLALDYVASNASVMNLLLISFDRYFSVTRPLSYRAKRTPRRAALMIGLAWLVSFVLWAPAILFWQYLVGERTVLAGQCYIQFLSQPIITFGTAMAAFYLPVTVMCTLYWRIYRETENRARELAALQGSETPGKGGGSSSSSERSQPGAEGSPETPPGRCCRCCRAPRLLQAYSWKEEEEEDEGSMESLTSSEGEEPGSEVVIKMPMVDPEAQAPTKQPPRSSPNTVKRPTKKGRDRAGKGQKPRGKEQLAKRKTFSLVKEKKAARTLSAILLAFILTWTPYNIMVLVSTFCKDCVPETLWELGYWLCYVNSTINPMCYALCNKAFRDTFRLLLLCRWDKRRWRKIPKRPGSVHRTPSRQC
Sequence of KiSS-1 receptor (Homo sapiens) (Q969F8 whole entry, looked up): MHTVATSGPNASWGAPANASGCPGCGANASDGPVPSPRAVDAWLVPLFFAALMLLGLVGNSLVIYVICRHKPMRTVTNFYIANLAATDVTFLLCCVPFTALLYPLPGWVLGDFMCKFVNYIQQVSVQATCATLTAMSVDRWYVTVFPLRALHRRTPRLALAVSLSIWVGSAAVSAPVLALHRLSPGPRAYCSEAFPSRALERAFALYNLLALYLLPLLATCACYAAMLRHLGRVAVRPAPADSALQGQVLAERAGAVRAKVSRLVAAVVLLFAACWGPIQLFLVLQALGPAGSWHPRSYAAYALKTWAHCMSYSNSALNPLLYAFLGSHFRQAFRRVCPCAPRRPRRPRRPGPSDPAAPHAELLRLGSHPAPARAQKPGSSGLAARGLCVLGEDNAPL
Sequence of D(2) dopamine receptor (Homo sapiens) (P14416 whole entry, looked up): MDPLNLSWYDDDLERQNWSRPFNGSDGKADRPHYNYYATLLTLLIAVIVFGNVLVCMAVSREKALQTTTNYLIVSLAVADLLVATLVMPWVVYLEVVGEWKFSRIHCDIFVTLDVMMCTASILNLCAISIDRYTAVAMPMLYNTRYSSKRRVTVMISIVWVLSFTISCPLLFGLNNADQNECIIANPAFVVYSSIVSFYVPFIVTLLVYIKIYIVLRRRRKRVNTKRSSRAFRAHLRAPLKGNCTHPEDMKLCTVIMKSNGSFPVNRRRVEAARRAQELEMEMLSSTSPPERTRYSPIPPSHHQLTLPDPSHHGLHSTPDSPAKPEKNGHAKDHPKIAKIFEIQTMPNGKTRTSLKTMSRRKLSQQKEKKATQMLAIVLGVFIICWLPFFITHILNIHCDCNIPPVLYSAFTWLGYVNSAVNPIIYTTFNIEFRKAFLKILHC

C[C@H]1NCc2cc(-c3ccc4c(=O)c(C(=O)O)cn(C5CC5)c4c3OC(F)F)ccc21
inactive: activity change, negative = cytotoxicity [1] 4.74% [at 19 µM] | activity, positive = activation [2] -0.2% [at 19 µM] | activation [3] -0.804% [at 11.8 µM] | activation [4] 0.634% [at 13.6 µM] | activity change, negative = cytotoxicity [5] -4.1% [at 13.5 µM] | activity change, negative = cytotoxicity [6] 2.66% [at 13.5 µM] | activity change, negative = cytotoxicity [7] -9.15% [at 13.5 µM] | activation [8] -3.01% [at 13.5 µM] | activity, negative = inhibition [9] 1.4% [at 12.7 µM] | activation [10] -1.89% [at 15.9 µM] | activity, negative = inhibition [11] 19.5% [at 12.6 µM] | activation [12] -0.122% [at 15.8 µM] | activation [13] -1.76% [at 19 µM] | activity change, negative = inhibition [14] 10.3% [at 19 µM] | activity change, negative = inhibition [15] -0.31% [at 18.9 µM]

C[C@H](CCC(=O)NCC(=O)O)[C@H]1CC[C@H]2[C@@H]3[C@H](O)C[C@@H]4C[C@H](O)CC[C@]4(C)[C@H]3C[C@H](O)[C@]12C
inactive: Potency [1] | Potency [2] | Potency [16] | Potency [5] | Potency [6] | Potency [7] | Potency [8] | Potency [9] | Potency [10] | Potency [11] | Potency [12] | Potency [13] | Potency [17] | Potency [14] | Potency [18] | Potency [15]

CC/C=C\CCCCO
inactive: Potency [1] | Potency [2] | Potency [16] | Potency [4] | Potency [5] | Potency [6] | Potency [7] | Potency [8] | Potency [9] | Potency [11] | Potency [12] | Potency [13] | Potency [17] | Potency [14] | Potency [18] | Potency [15]

COc1cc(NS(=O)(=O)c2ccc(N)cc2)ncn1
inactive: Potency [1] | Potency [2] | outcome [19] | outcome [3] | Potency [16] | Potency [4] | Potency [5] | Potency [6] | Potency [7] | Potency [8] | Potency [10] | Potency [11] | Potency [12] | Potency [17] | Potency [14] | Potency [20] | Potency [15]

OCCC(F)(F)C(F)(F)C(F)(F)C(F)(F)C(F)(F)C(F)(F)C(F)(F)C(F)(F)F
inactive: Potency [1] | Potency [2] | outcome [19] | outcome [3] | Potency [16] | Potency [4] | Potency [5] | Potency [6] | Potency [8] | Potency [9] | Potency [11] | Potency [12] | Potency [13] | Potency [17] | Potency [14] | Potency [15]

CCN(CC)C(=O)/C(C#N)=C/c1cc(O)c(O)c([N+](=O)[O-])c1
inactive: Potency [1] | Potency [2] | outcome [19] | outcome [3] | Potency [16] | Potency [4] | Potency [5] | Potency [6] | Potency [9] | Potency [10] | Potency [11] | Potency [12] | Potency [14] | Potency [15]

O=C(/C=C/c1ccccc1)OC/C=C/c1ccccc1
inactive: Potency [1] | Potency [2] | outcome [19] | outcome [3] | Potency [16] | Potency [4] | Potency [5] | Potency [6] | Potency [8] | Potency [9] | Potency [10] | Potency [12] | Potency [13] | Potency [14] | Potency [18] | Potency [15]
